# Data as given in PubChem BioAssay AID2216 (Broad Institute, 2009).
# Hit rate of the full screen: of about 300,000 compounds, about 3,300 (1.1%) were called active. Another 6% or so got no clear call; they are omitted. The sample holds actives, similar compounds and a random draw of the others, so the mix is not that of the screen. A number with no mark means an inactive call.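 Rule for the calls: active = more than half of the replicate wells show a fall in the fluorescence ratio signal beyond about 16% (limit read from the data, passing the limit was not always enough); inconclusive = exactly half of the replicate wells pass the set limit; inactive = fewer than half of replicates pass the limit.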
# Test system: Ran GTPase (GTP-bound) - importin-beta complex
# Experiment: disruptors of Ran-importin-beta complex formation – biochemical, FRET, CFP-Ran, YFP-importin-beta, homogeneous, primary screen (AID 2216);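 note: 0% = DMSO wells and 100% = Ran loaded with GDP instead of GTP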
# Details: cell-free CFP-Ran/YFP-importin-beta FRET ratio; hits give high values; concentration not given here
row,SMILES,inhibition
1,CC(C)N1CCc2c(sc(NC(=O)Cc3ccccc3)c2C#N)C1,156% (active)
2,Cc1onc(C(=O)Nc2ccc3c(c2)OCO3)c1[N+](=O)[O-],0.97%
3,O=C(Nc1ccccc1-c1ccccc1)c1cccs1,22.1% (active)
4,O=C(COC(=O)c1cnccn1)Nc1ccc(Cl)cc1C(F)(F)F,1.07%
5,CCN(CC(=O)Nc1c(F)cccc1F)C(=O)C1CCC1,0.154%
6,Cc1ccc(NC(=O)COc2ccc(/C=C3/NC(=O)NC3=O)cc2)cc1,-1.54%
7,Cc1ccccc1NC(=O)Cn1c(=O)n(CC2CCCO2)c(=O)c2ccccc21 (centres undefined),0.402%
8,C=CCOc1cccc(C2C(C(=O)c3ccc(C)o3)=C(O)C(=O)N2c2nnc(C)s2)c1 (centres undefined),-5.03%
9,OCc1ccc(-c2ccccc2)c(-c2ccccc2)c1,3.41%
10,CCOc1ccc2nc(NCCNS(=O)(=O)c3ccccc3)c(C#N)cc2c1,127% (active)
11,Cc1cc(NCc2ccco2)n2c(nc3ccccc32)c1C#N,102% (active)
12,Cc1ccc(NC(=O)CN2CCc3ccccc3C2)cc1C,6.66%
13,CCOc1ccc(NC(=O)CN(C)C(=O)COc2cccc(CC)c2)cc1OCC,-1.27%
14,O=C(COC(=O)/C=C/c1ccc(OC(F)F)cc1)NC1CCCCC1,-7.27%
15,Cn1cncc1COC(=O)c1ccc(Cl)cc1,0.688%
16,O=C(COC(=O)c1ccc([N+](=O)[O-])cc1Cl)NC(=O)c1ccccc1,-13.9%
17,COc1ccc(Cc2nnc(SCC(=O)N(c3ccccc3)C(C)C)n(N)c2=O)cc1,-2.45%
18,CCCn1nc(NS(=O)(=O)c2ccc(F)cc2)c2cc3ccccc3nc21,4.53%
19,COCCNc1nc2nonc2nc1N(C)Cc1ccc(C)cc1,-1.03%
20,CC(=O)c1c(C)[nH]c(C(=O)COC(=O)CCOc2ccc(C)cc2)c1C,6.12%
21,COC(=O)C1=C(C)N(c2ccc(Br)cc2)C(=O)/C1=C\c1ccco1,5.89%
22,CCOC(=O)C1(Cc2ccccc2C)CCCN(C(=O)c2ccc(COC)o2)C1 (centres undefined),-3.09%
23,CN(C)CCCNC(=O)c1ccc2[nH]c3ccccc3c2c1,-2.02%
24,COc1ccc(Nc2nc(NCc3ccco3)nc(N/N=C/c3ccccc3Cl)n2)cc1,-0.0694%

row,SMILES,inhibition
1,COc1ccc(C2/C(=C(/O)c3ccc(OC(C)C)cc3)C(=O)C(=O)N2CCCN2CCOCC2)cc1 (centres undefined),-1.52%
2,CN(C)S(=O)(=O)c1ccc(N2CCCC2)c(C(=O)Nc2ccc(Br)cc2F)c1,0.866%
3,Cc1ccc2c(C)c(C(=O)N3CCN(c4ccncc4)CC3)oc2c1C,1.96%
4,CCCC(=O)N1CCc2[nH]c3ccccc3c2C1,29% (active)
5,COc1ccccc1C(=O)Nc1ccccc1C(=O)Nc1ccccc1,3.3%
6,COC(=O)c1cc2c(ccn2C)n1C,21.8% (active)
7,COc1ccc2oc(C(=O)NCc3ccco3)c(C)c2c1,-0.417%
8,CCCCn1c(N)c(N(CC(C)C)C(=O)c2ccc(-n3c(C)ccc3C)cc2)c(=O)[nH]c1=O,2.98%
9,CC(=O)NCC(=O)N1CCC(n2nccc2NC(=O)CCCc2ccccc2)CC1,-2.9%
10,NC(=O)CCN1CCN(S(=O)(=O)/C=C/c2ccccc2)CC1,3.03%
11,CCCc1cc(=O)oc2c(C)c(OC(C)C(=O)NCC(O)c3ccccc3)ccc12 (centres undefined),1.81%
12,CC(=O)N/C(=C\c1ccccc1)C(=O)OC(C)C(=O)N(C)c1ccccc1 (centres undefined),1.82%
13,COc1cccc(C(=O)N/N=C(\C)c2cccc(NC(=O)c3ccc(F)cc3)c2)c1OC,-1.6%
14,Cc1ncc(CO)c(/C=N/NC(=O)c2cccc(S(=O)(=O)N3CCCC3)c2)c1O,38.4% (active)
15,OCCCNc1nc(-c2ccccc2)c2cc(Cl)ccc2n1,50.7% (active)
16,Cc1cc(Cl)c2oc(C(=O)N(C)C(C)c3ccccn3)c(C)c2c1 (centres undefined),1.52%
17,CC(=O)c1ccc(S(=O)(=O)N2CCN(c3nc4c(C)c(C)ccc4cc3C#N)CC2)cc1,6.35%
18,Cc1cccn2c(=O)c3cc(C#N)c(=O)n(CCCN4CCOCC4)c3nc12,117% (active)
19,O=C(Nc1cccc2ncccc12)C(Cl)(Cl)Cl,-1.34%
20,O=C(COC(=O)c1ncc(Cl)c(Cl)c1Cl)NC1CCS(=O)(=O)C1 (centres undefined),1.31%
21,CC(=O)N1CCc2c(sc(NC(=O)CCS(=O)(=O)c3ccc(C)cc3)c2C(N)=O)C1,32.8% (active)
22,CCN(CC)CCN1C(=O)C(=O)/C(=C(/O)c2ccc(OC)c(OC)c2)C1c1ccccn1 (centres undefined),33.8% (active)
23,CCN(CC)C(=O)CCC(=O)Nc1ccc(C(=O)OC)cc1,-3.39%
24,Cc1ccc(-n2ncc3c(=O)n(-c4ccc(C)c(C)c4)c(-c4ccco4)nc32)cc1,-0.295%

row,SMILES,inhibition
1,N#CC1=C(N)N(c2ccccc2)C2=C(C(=O)CCC2)C1c1ccccc1 (centres undefined),-1.9%
2,Cc1cccc(N2CCN(C(=O)CCS(=O)(=O)c3ccc4c(c3)NC(=O)C(C)S4)CC2)c1C (centres undefined),1.94%
3,CCCOc1ccc(CN(CCO)CCO)cc1C(=O)OC,-2.69%
4,COc1ccc(C(=O)NCC(c2ccco2)N2CCc3ccccc32)cc1OC (centres undefined),-0.364%
5,COCCN1C2=C(COC(C)(C)C2)C(=S)NC1c1ccccc1 (centres undefined),18.1% (active)
6,CCOc1ccc(C(=O)NCCCN2CCCC2=O)cc1,3%
7,CN1OC(COC(=O)c2ccc(Cl)cc2)CC1c1ccccc1 (centres undefined),2.75%
8,Cc1cc(C)c2nc3nc(C)cc(C)c3c(N)c2c1,123% (active)
9,COc1ccccc1N1N=C(c2cccs2)CC1c1ccccc1 (centres undefined),-0.43%
10,Cc1cc(/C=N/Nc2ccc([N+](=O)[O-])cn2)c(C)n1-c1cccc(C(=O)O)c1,-1.11%
11,COc1cccc(OC)c1C(=O)Nc1sc2c(c1C(N)=O)CCCC2,3.19%
12,OCCNCCOc1ccc(Cl)c(Cl)c1,-2.77%
13,O=C(NCCC1CCCCN1S(=O)(=O)c1ccccc1)C(=O)NCC1CCCO1 (centres undefined),1.16%
14,COc1ccc(-n2cnc3cc(C(=O)NC4CCCC4)ccc32)cc1,-1.26%
15,Cn1c(=O)c(Sc2ccc(Cl)cc2)c(O)c2ccccc21,-0.611%
16,COc1ccc(C(=O)OCC(=O)c2ccc(Cl)s2)c(OC)c1OC,0.711%
17,O=C(N[C@@H](Cc1ccccc1)C(=O)OCc1ccccc1)c1nc[nH]c1C(=O)NC1CCNCC1,1.19%
18,O=S(=O)(NC1CCCCC1N1CCC(O)CC1)c1ccc(Cl)cc1 (centres undefined),74.6% (active)
19,CC(C)N(C(=O)Cn1cc(S(=O)(=O)CC(=O)N2CCOCC2)c2ccccc21)C(C)C,2.93%
20,CCOC(=O)c1oc2c(CN3CCN(CCO)CC3)c(O)c(CC)cc2c(=O)c1-c1nc2ccccc2s1,16.5% (active)
21,CCCc1nnc(NC(=O)c2cccs2)s1,-123%
22,CCN1CCN(c2ccc(S(=O)(=O)N3CCCCC3)cc2NC(=O)Cc2c(Cl)cccc2Cl)CC1,1.25%
23,O=C(Nc1ccccc1)c1ccc(NC(=O)c2cccs2)cc1,-0.113%
24,CCc1ccc(NC(=O)N2CCc3ccccc3C2)cc1,-4.66%

row,SMILES,inhibition
1,Cc1ccc(-n2c(=O)c(C#N)cc3c(=O)n4ccccc4nc32)cc1C,28% (active)
2,COc1ccc(CNC(=O)C2CCCC2)cc1,-1.07%
3,CCCNC(=O)c1onc(CSc2ccc(F)cc2)c1C(=O)NC(C)C,-1.02%
4,O=C1CCc2cc(S(=O)(=O)Nc3ccc(C(F)(F)F)cc3)cc3c2N1CC3,-3.26%
5,CCOc1ccc(NC(=O)COc2ccc(C(=O)N3CCC(C(N)=O)CC3)cc2OC)cc1,1.65%
6,Oc1c(CN2CCN(c3ccc(F)cc3)CC2)cc(Cl)c2cccnc12,24.8% (active)
7,CC(=O)C12CC(C)=C(C)CC1CC1C3CCC4=CC(=O)CCC4(C)C3CCC12C (centres undefined),1.03%
8,CC(=O)N[C@H]1[C@H]([C@H](O)[C@H](O)CO)OC(C(=O)O)=C[C@@H]1O,1.4%
9,O=C(NCCSc1ncc(-c2ccccc2)[nH]1)c1ccco1,3.47%
10,COc1ccc(C)cc1NC(=O)CSc1nc(SC)ns1,2.19%
11,CCC(=O)Nc1c(S(=O)(=O)c2ccccc2)c2nc3ccccc3nc2n1Cc1ccccc1,22.2% (active)
12,CCOC(=O)N1CCN(C(=O)c2ccc(S(=O)(=O)Nc3cccc(C(F)(F)F)c3)cc2)CC1,-0.937%
13,CCN(CC)c1ccc2cc(C(=O)O)c(=O)oc2c1,153% (active)
14,Cn1nccc1C(=O)NC1CCCc2c1cnn2-c1ccccc1F (centres undefined),1.44%
15,COC(=O)C1=CN(Cc2ccc(OC)cc2)C=C(C(=O)OC)C1c1ccc(O)c(OC)c1,18.3% (active)
16,Cc1nc(Nc2ccccc2F)c2nnn(Cc3ccccc3Cl)c2n1,35.1% (active)
17,Cc1cc(NC(=O)COc2ccc(Cl)cc2Cl)n(CCC#N)n1,0.324%
18,Cc1nc(-c2ccccc2)sc1C1(C)CC(c2cccnc2)=NO1 (centres undefined),4.13%
19,CCOc1ccc(CCNC(=O)COC(=O)c2ccc(F)c(S(=O)(=O)N3CCOCC3)c2)cc1OCC,-2.22%
20,O=C(NCC1CCCO1)c1cc2c([nH]c3ccccc32)c(-c2ccc(F)cc2)n1 (centres undefined),-5.32%
21,COc1ccccc1CNC(=O)CSc1nc(=O)n(Cc2ccncc2)c2c1CCC2,-4.86%
22,CCN1CCN(C2CCCCC2NS(=O)(=O)c2ccc(Cl)cc2)CC1 (centres undefined),1.58%
